# PubChem BioAssay (Tox21)
# Unmarked numbers belong to inactive results. Records with an inconclusive call do not appear. A call without a number means that no potency is given here. Active and inactive are the calls of the source. Unless noted, the call rests on the fitted dose curve; in most records, active means well fitted curve in the direction sought with a large enough effect in the repeat runs; inconclusive means weak or mixed curves; inactive means no such curve, though single readings can be large; an effect the other way counts as inactive or inconclusive.
# What was measured:
# [1] = qHTS assay to identify small molecule antagonists of the sonic hedgehog signaling (Shh) pathway (AID 1259369; calls by dose curve; further: nearly all actives have a fitted effect of over 45% in size)
# Outline: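 3T3Gli1-Luc, conditioned-medium-stimulated, 24hr cpd, 37C/5% CO2; Gli1-driven firefly Luc luminescence after 30min RT with luciferase reagent. Cells plated 4hr before cpd.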
# [2] = molecular target: Estrogen receptor beta (Homo sapiens) (UniProt Q92731); test: qHTS assay to identify small molecule agonists of the estrogen receptor beta (ER-beta) signaling pathway (AID 1259377; active means well fitted activation curve with a large enough effect in the signal ratio in the repeat runs, not every such curve was filed as active; the % refers to the signal ratio)
# Sequence of Estrogen receptor beta (Homo sapiens) (Q92731 whole entry, looked up): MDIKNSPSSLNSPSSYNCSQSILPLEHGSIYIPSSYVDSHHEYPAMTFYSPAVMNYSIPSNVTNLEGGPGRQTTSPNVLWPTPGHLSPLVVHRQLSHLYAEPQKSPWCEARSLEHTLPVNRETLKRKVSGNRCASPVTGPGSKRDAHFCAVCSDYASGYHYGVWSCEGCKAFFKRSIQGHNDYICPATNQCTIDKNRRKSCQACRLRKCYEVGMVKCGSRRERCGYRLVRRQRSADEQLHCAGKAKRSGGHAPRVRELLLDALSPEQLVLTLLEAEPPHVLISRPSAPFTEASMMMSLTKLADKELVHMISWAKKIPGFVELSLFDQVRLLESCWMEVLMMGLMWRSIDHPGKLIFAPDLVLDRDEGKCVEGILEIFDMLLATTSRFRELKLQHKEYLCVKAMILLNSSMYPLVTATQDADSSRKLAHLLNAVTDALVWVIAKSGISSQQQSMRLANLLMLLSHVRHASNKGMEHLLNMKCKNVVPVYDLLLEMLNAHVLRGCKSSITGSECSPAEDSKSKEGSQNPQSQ
# Outline: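 Reporter cells (HEK293T, ER-beta-UAS-bla) receive compounds or DMSO after a 6 hr pre-incubation. They then incubate 16 hr at 37C/5% CO2, and fluorescence from LiveBLAzer B/G substrate is measured after 2 hours at room temperature.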
# [3] = molecular target: Estrogen receptor beta (Homo sapiens) (UniProt Q92731); test: qHTS assay to identify small molecule antagonists of the estrogen receptor beta (ER-beta) signaling pathway (AID 1259378; active means well fitted inhibition curve with a large enough effect in the signal ratio in the repeat runs, not every such curve was filed as active; the % refers to the signal ratio)
# Outline: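 Antagonist mode: compounds added to beta-lactamase reporter HEK293T ER-beta-UAS cells stimulated with E2 (1nM final), 16 hr at 37C. LiveBLAzer B/G FRET substrate, 2 hours room temperature, fluorescence read-out.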
# [4] = qHTS assay to identify small molecule agonists of the androgen receptor (AR) signaling pathway in the presence of an antagonist - cell viability counter screen (AID 1259379);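 further: MDA-kb2 human breast cancer cells carrying an MMTV luciferase reporter; series mostly up to about 92 µM; nearly all actives have a fitted effect of over 25% in size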
# Outline: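 Cells: MDA-kb2 (MMTV-luc, AR and GR elements), 3,000/well, 5 hr settle. Added: nilutamide 3.0uM final, then compounds (15 conc.). Incubation: 16 hr, 37C, no CO2. Read-out: CellTiter-Fluor, 1 hr, fluorescence.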
# [5] = qHTS assay to identify small molecule agonists of the estrogen receptor beta (ER-beta) signaling pathway - cell viability counter screen (AID 1259380); further: nearly all actives have a fitted effect of over 30% in size
# Outline: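 HEK293T ER-beta-UAS-bla; 2% CS-FBS; 6 hr pre-plate, 16 hr cpd at 37C/5% CO2; LiveBLAzer read first, then CellTiter-Glo 30 min RT, luminescence.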
# [6] = molecular target: Androgen receptor (Homo sapiens) (UniProt P10275); test: qHTS assay to identify small molecule agonists of the androgen receptor (AR) signaling pathway in the presence of an antagonist (AID 1259381; calls by dose curve; further: nearly all actives have a fitted effect of over 15% in size)
# Sequence of Androgen receptor (Homo sapiens) (P10275 whole entry, looked up): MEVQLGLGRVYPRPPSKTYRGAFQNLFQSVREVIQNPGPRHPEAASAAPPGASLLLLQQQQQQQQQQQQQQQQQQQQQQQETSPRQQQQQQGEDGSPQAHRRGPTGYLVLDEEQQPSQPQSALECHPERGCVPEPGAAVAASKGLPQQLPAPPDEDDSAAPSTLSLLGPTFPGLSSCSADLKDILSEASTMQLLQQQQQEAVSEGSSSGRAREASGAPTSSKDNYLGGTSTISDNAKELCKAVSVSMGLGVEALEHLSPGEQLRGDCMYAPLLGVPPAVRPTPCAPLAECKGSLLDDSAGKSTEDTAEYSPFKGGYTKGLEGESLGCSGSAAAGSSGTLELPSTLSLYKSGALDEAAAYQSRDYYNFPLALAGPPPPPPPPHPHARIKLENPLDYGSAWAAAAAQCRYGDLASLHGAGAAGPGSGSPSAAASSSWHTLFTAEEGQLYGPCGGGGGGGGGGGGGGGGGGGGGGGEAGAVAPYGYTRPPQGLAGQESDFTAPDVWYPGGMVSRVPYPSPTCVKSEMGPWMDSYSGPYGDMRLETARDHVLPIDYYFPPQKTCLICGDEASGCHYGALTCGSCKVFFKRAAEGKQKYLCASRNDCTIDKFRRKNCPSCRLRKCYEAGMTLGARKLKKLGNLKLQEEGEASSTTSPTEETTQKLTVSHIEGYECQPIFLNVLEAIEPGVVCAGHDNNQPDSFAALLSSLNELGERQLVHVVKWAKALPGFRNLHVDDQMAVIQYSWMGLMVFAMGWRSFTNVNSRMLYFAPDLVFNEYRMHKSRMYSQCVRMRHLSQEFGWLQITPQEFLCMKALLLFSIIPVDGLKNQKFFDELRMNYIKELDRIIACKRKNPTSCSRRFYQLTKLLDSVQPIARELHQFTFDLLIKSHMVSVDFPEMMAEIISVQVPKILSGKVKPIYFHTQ
# Outline: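 MDA-kb2 cells, 3,000/well, rested 5hr at 37C/0% CO2 → nilutamide 3.0uM final or buffer → compounds, 15 conc. → 16hr at 37C → ONE-Glo, 30min RT → luminescence.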
# [7] = qHTS assay to identify small molecule antagonists of the estrogen receptor beta (ER-beta) signaling pathway - cell viability counter screen (AID 1259382);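 further: HEK293T cells carrying ER-beta-UAS-bla reporter stimulated with estradiol; series mostly up to about 92 µM; nearly all actives have a fitted effect of over 55% in size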
# Outline: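 Cells: ER-beta-UAS-bla HEK293T, 2,000/well, 2% CS-FBS, 6 hr settle. Cpd + E2 (1nM final), 16 hr, 37C/5% CO2. Bla FRET substrate 2 hr RT, then CellTiter-Glo 30 min RT, luminescence.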
# [8] = qHTS assay to identify small molecule agonists of the estrogen receptor alpha (ER-alpha) signaling pathway in the presence of an antagonist - cell viability counter screen (AID 1259386);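 further: series mostly up to about 92 µM; cells exposed to compounds for 22 h at 37 °C before the viability read; nearly all actives have a fitted effect of over 30% in size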
# Outline: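 VM7Luc4E2, stripped-serum pre-culture 5 d; 24hr plating; +ICI-182,780 10.0nM final; cpds 15 conc, 22hr, 37C/5% CO2; CellTiter-Fluor added at 21hr, fluorescence 1hr later.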
# [9] = molecular target: Progesterone receptor (Homo sapiens) (UniProt P06401); test: qHTS assay to identify small molecule agonists of the progesterone receptor (PR) signaling pathway (AID 1346784; calls by dose curve; further: nearly all actives have a fitted effect of over 30% in size)
# Sequence of Progesterone receptor (Homo sapiens) (P06401 whole entry, looked up): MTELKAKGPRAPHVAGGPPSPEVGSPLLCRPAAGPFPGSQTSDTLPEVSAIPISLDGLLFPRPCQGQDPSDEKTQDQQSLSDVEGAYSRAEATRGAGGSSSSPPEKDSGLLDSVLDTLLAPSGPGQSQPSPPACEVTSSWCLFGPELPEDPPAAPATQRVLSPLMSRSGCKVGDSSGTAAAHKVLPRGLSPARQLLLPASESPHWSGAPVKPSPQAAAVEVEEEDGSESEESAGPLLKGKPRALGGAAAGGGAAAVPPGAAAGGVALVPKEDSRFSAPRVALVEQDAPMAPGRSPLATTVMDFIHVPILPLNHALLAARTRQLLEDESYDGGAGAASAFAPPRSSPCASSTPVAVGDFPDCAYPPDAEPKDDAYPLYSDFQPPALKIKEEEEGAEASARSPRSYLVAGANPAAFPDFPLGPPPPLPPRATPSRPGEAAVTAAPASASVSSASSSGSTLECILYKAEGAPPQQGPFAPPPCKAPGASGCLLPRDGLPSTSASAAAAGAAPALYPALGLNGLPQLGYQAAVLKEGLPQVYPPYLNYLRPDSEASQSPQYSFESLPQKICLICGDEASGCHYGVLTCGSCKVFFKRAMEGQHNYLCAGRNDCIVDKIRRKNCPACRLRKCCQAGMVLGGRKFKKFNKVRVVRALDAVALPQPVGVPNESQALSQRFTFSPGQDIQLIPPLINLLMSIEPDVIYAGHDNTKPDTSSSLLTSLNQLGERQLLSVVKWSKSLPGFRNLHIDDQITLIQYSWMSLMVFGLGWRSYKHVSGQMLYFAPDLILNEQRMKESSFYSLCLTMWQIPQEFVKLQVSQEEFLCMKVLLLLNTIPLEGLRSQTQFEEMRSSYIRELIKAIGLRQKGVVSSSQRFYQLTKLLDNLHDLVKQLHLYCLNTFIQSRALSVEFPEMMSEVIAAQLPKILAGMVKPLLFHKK
# Outline: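 Reporter assay, GripTite PR-UAS-bla HEK 293T cells: 16 hr exposure to DMSO-dissolved compounds at 37C, 5% CO2, in steroid-depleted (2% charcoal-stripped FBS) medium; beta-lactamase measured by FRET fluorescence.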
# [10] = molecular target: Progesterone receptor (Homo sapiens) (UniProt P06401); test: qHTS assay to identify small molecule antagonists of the progesterone receptor (PR) signaling pathway (AID 1346795; active means well fitted inhibition curve with a large enough effect in the signal ratio in the repeat runs, not every such curve was filed as active; the % refers to the signal ratio; further: potency means the concentration at half of the fitted maximal effect)
# Outline: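 Stimulus R5020 at 1 nM final; cells HEK293T PR-UAS-bla; medium with 2% charcoal-stripped FBS; compound exposure 16 hr at 37C, 5% CO2; detection by FRET beta-lactamase substrate, 2 hr, room temperature.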
# [11] = qHTS assay to identify small molecule agonists of the progesterone receptor (PR) signaling pathway - cell viability counter screen (AID 1346799; calls by dose curve; further: nearly all actives have a fitted effect of over 45% in size)
# Outline: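 Multiplexed viability read: CellTiter-Glo luminescence, 30 min RT, following LiveBLAzer FRET measurement on PR-UAS-bla HEK293T cells exposed to compounds 16 hr.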
# [12] = qHTS assay to identify small molecule antagonists of the TGF-beta/Smad signaling pathway - cell viability counter screen (AID 1346824); further: nearly all actives have a fitted effect of over 50% in size
# Outline: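 Cytotoxicity counter-screen run in the same wells as the beta-lactamase Smad reporter read: CellTiter-Glo luminescence after 30 min at room temperature. HEK 293T SBE-bla cells had 5 hr compound exposure at 37 C with TGF-beta1 (0.25 ng/mL stock).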
# [13] = qHTS assay to identify small molecule agonists of the TGF-beta/Smad signaling pathway - cell viability counter screen (AID 1346829); further: top concentration of the series differs between compounds; nearly all actives have a fitted effect of over 45% in size
# Outline: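 Same-well cytotoxicity: CellTiter-Glo added after the 2 hr room-temperature beta-lactamase substrate step, luminescence measured 30 min later; cells had 5 hr of compound at 37 C.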
# [14] = qHTS assay to identify small molecule agonists of the TGF-beta/Smad signaling pathway (AID 1346859; active means well fitted activation curve with a large enough effect in the signal ratio in the repeat runs, not every such curve was filed as active; the % refers to the signal ratio; further: series mostly up to about 77 µM)
# Outline: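 Screening used HEK 293T SBE-bla cells at 4,000/well. Test agents: 5 hr, 37 C. Detection: FRET substrate, 2 hr RT, then excitation 405 nm with emissions at 460 and 530 nm.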
# [15] = molecular target: Thyrotropin-releasing hormone receptor (Homo sapiens) (UniProt P34981); test: qHTS assay to identify small molecule antagonists of the thyrotropin-releasing hormone receptor (TRHR) signaling pathway (AID 1346877; active means well fitted inhibition curve with a large enough effect in the repeat runs, not every such curve was filed as active; further: series mostly up to about 51 µM)
# Sequence of Thyrotropin-releasing hormone receptor (Homo sapiens) (P34981 whole entry, looked up): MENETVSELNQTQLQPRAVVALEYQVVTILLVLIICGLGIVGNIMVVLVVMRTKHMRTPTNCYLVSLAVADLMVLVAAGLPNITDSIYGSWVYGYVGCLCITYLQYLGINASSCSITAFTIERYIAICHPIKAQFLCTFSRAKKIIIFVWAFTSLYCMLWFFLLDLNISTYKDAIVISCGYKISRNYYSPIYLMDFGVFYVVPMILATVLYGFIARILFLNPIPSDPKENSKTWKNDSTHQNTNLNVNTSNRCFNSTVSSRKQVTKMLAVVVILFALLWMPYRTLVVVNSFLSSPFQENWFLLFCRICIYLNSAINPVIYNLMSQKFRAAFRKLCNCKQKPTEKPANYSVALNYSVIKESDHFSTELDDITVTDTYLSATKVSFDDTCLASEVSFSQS
# Outline: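 Intracellular calcium fluorescence, read kinetically every second over 3 min, reports TRH-evoked signalling in HEK293 cells carrying TRHR. Test compounds were added 5 min ahead of a 1 nM TRH challenge.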
# [16] = molecular target: Thyrotropin-releasing hormone receptor (Homo sapiens) (UniProt P34981); test: qHTS assay to identify small molecule agonists of the thyrotropin-releasing hormone receptor (TRHR) signaling pathway (AID 1346891; calls by dose curve; further: series mostly up to about 58 µM)
# Outline: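 Readout was intracellular calcium fluorescence in TRHR-Hek293 cells. Cells were incubated 18 h, dye-loaded 2 h at 37 °C, and treated with compound in agonist mode.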
# [17] = molecular target: Estrogen receptor (Homo sapiens) (UniProt P03372); test: qHTS assay to identify small molecule agonists of the estrogen receptor alpha (ER-alpha) signaling pathway in the presence of an antagonist (AID 1259383; calls by dose curve; further: top concentration of the series differs between compounds; nearly all actives have a fitted effect of over 15% in size)
# Sequence of Estrogen receptor (Homo sapiens) (P03372 whole entry, looked up): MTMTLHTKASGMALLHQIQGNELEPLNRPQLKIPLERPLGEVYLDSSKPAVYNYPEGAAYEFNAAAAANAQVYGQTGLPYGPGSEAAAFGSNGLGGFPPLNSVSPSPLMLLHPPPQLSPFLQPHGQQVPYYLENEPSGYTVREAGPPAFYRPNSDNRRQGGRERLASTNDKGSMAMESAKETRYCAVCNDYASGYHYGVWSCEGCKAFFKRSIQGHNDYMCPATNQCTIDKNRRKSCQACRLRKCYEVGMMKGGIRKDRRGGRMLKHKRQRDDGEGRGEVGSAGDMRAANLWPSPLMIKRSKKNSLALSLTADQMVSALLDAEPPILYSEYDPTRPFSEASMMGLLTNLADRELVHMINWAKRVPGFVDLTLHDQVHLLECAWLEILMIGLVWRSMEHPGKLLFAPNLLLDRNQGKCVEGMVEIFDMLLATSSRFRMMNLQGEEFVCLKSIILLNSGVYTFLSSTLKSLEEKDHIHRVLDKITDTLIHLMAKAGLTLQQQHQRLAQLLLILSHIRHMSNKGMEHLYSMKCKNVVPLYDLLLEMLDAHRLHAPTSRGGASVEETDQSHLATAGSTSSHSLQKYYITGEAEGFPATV
# Outline: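 VM7Luc4E2, endog. ER-alpha + 4×ERE-luc; charcoal-stripped FBS, phenol red-free, 5 d; 24hr plating; +10.0nM ICI-182,780 (final); cpds 15 conc, 22hr, 37C/5% CO2; ONE-Glo luminescence.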
# [18] = qHTS assay to identify small molecule antagonists of the progesterone receptor (PR) signaling pathway - cell viability counter screen (AID 1346798); further: series mostly up to about 92 µM; nearly all actives have a fitted effect of over 50% in size
# Outline: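 In the same plates used for the beta-lactamase readout, cell viability of compound- and R5020-treated PR-UAS-bla HEK293T cells (16 hr, 37C) was assessed by CellTiter-Glo luminescence.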
# [19] = qHTS assay to identify small molecule agonists or antagonists of the thyroid stimulating hormone receptor (TSHR) signaling pathway - wild type cell line counter screen (AID 1259384; calls by dose curve)
# Outline: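 Counter screen in untransfected Hek293: compounds (15-point titration, triplicate) plus phosphodiesterase inhibitor Ro20-1724 added after 18 h plating; 30 min RT. Intracellular cAMP via competitive d2/cryptate immunoassay, 1 h incubation.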
# [20] = molecular target: Thyrotropin receptor (Homo sapiens) (UniProt P16473); test: qHTS assay to identify small molecule antagonists of the thyroid stimulating hormone receptor (TSHR) signaling pathway (AID 1259385; calls by dose curve; further: nearly all actives have a fitted effect of over 20% in size)
# Sequence of Thyrotropin receptor (Homo sapiens) (P16473 whole entry, looked up): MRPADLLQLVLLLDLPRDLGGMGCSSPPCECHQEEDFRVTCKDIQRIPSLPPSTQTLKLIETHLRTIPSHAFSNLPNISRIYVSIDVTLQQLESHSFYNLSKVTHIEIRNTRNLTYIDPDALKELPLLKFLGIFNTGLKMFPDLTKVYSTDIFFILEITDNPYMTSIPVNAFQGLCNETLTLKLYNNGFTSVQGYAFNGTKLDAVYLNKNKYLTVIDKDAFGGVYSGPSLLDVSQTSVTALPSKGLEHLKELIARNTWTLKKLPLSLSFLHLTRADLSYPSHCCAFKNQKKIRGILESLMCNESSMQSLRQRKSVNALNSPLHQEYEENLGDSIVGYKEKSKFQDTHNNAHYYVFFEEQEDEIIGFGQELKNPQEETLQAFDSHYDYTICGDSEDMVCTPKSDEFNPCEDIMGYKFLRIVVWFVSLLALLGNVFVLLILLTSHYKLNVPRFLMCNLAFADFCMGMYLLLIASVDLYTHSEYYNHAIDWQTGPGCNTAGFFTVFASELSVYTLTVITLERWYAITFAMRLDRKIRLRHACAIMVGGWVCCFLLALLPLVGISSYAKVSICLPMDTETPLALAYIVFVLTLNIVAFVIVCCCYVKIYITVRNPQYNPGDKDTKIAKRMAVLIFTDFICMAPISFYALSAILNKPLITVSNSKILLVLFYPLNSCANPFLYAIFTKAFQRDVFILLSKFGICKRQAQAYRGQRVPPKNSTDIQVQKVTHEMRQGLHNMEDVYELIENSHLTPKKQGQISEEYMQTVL
# Outline: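 Antagonist mode: compound-treated TSHR-expressing HEK293 cells were stimulated with 1.5 ng/mL TSH (final) in presence of Ro20-1724 for 30 min at RT. HTRF cAMP detection after 1 h; each compound tested at 15 concentrations, triplicate.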
smiles,measurement,setting,value
OCCNCc1ccccc1,Potency,[1],inactive
same,Potency,[2],inactive
same,Potency,[3],inactive
same,Potency,[4],inactive
same,Potency,[5],inactive
same,Potency,[6],inactive
same,Potency,[7],inactive
same,Potency,[8],inactive
same,Potency,[9],inactive
same,Potency,[10],inactive
same,Potency,[11],inactive
same,Potency,[12],inactive
same,outcome,[13],inactive
same,Potency,[14],inactive
same,outcome,[15],inactive
same,Potency,[16],inactive
CN(C)CCN(Cc1ccsc1)c1ccccn1,Potency,[1],inactive
same,Potency,[2],inactive
same,Potency,[3],inactive
same,Potency,[4],inactive
same,Potency,[5],inactive
same,Potency,[6],inactive
same,Potency,[7],inactive
same,Potency,[17],inactive
same,Potency,[8],inactive
same,Potency,[9],inactive
same,Potency,[10],inactive
same,Potency,[18],inactive
same,Potency,[11],inactive
same,Potency,[12],inactive
same,outcome,[13],inactive
same,Potency,[14],inactive
same,Potency,[16],inactive
NCc1ccccc1Sc1ccccc1CO,Potency,[1],inactive
same,Potency,[2],inactive
same,Potency,[3],inactive
same,Potency,[4],inactive
same,Potency,[5],inactive
same,Potency,[6],inactive
same,Potency,[7],inactive
same,Potency,[17],inactive
same,Potency,[19],inactive
same,Potency,[20],inactive
same,Potency,[8],inactive
same,Potency,[9],inactive
same,Potency,[10],inactive
same,Potency,[18],inactive
same,Potency,[11],inactive
same,Potency,[12],inactive
same,outcome,[13],inactive
same,Potency,[14],inactive
same,outcome,[15],inactive
same,Potency,[16],inactive
NCC(=O)CCC(=O)O,Potency,[1],inactive
same,Potency,[2],inactive
same,Potency,[3],inactive
same,Potency,[4],inactive
same,Potency,[5],inactive
same,Potency,[7],inactive
same,Potency,[17],inactive
same,Potency,[19],inactive
same,Potency,[20],inactive
same,Potency,[8],inactive
same,Potency,[10],inactive
same,Potency,[11],inactive
same,Potency,[12],inactive
same,outcome,[13],inactive
same,Potency,[14],inactive
CCOCC(O)COc1ccc(NC(=O)CC[S+](C)C)cc1 (configuration not stated),Potency,[1],inactive
same,Potency,[2],inactive
same,Potency,[3],inactive
same,Potency,[4],inactive
same,Potency,[5],inactive
same,Potency,[7],inactive
same,Potency,[17],inactive
same,Potency,[19],inactive
same,Potency,[20],inactive
same,Potency,[8],inactive
same,Potency,[9],inactive
same,Potency,[10],inactive
same,Potency,[18],inactive
same,Potency,[11],inactive
same,Potency,[12],inactive
same,outcome,[13],inactive
same,Potency,[14],inactive
same,Potency,[16],inactive
c1cc(CCCc2ccncc2)ccn1,Potency,[1],inactive
same,Potency,[2],inactive
same,Potency,[3],inactive
same,Potency,[4],inactive
same,Potency,[5],inactive
same,Potency,[7],inactive
same,Potency,[17],inactive
same,Potency,[19],inactive
same,Potency,[20],inactive
same,Potency,[8],inactive
same,Potency,[9],inactive
same,Potency,[10],54.5 µM (active)
same,Potency,[18],inactive
same,Potency,[12],inactive
same,outcome,[13],inactive
same,Potency,[14],inactive
same,outcome,[15],inactive
same,Potency,[16],inactive
Cc1[nH]c(C)c(Cl)c(=O)c1Cl,"activity change, negative = inhibition",[1],33.7% [at 19 µM]
same,activation,[2],0.451% [at 19 µM]
same,"activity, negative = inhibition",[3],9.97% [at 19 µM]
same,"activity change, negative = cytotoxicity",[4],0.0878% [at 19 µM]
same,"activity change, negative = cytotoxicity",[5],2.64% [at 19 µM]
same,"activity change, negative = cytotoxicity",[7],0.273% [at 19 µM]
same,Potency,[17],inactive
same,cAMP activity change,[19],"6.03% [at 18.9 µM, stronger effect = higher value]"
same,"activity change, negative = inhibition",[20],4.84% [at 19 µM]
same,"activity change, negative = cytotoxicity",[8],-1.35% [at 19 µM]
same,"activity change, negative = inhibition",[10],4.44% [at 18.9 µM]
same,"activity change, negative = cytotoxicity",[18],10.6% [at 18.9 µM]
same,"activity change, negative = cytotoxicity",[11],5.96% [at 19 µM]
same,"viability change, negative = cytotoxic",[12],5.33% [at 15.8 µM]
same,"activity change, negative = cytotoxicity",[13],5.04% [at 15.8 µM]
same,activation,[14],0.225% [at 15.8 µM]
same,"activity, negative = inhibition",[15],2.83% [at 10.5 µM]
same,activation,[16],-1.18% [at 11.8 µM]
